In PubChem BioAssay AID485346 (Sanford-Burnham Center for Chemical Genomics, 2010):
About 10,000 (3%) of roughly 330,000 compounds were called active. The full list was thinned out, with actives kept by preference. A number with no mark means an inactive call.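 The calls were made as follows: active = inhibition of at least 50% at 8 µM in the primary screen; inactive = the rest.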

Molecular target: Protein Mdm4 (Homo sapiens) + E3 ubiquitin-protein ligase Mdm2 (Homo sapiens) (UniProt O15151+Q00987)
Test: disruptors of Mdm2/MdmX RING complex – cell-based, luminescence, split luciferase, SaOS-2, uHTS, primary screen (AID 485346)
Details: SaOS-2 split-luciferase Mdm2/MdmX complementation, at 8 µM, active compounds read high

Sequence of Protein Mdm4 (Homo sapiens) + E3 ubiquitin-protein ligase Mdm2 (Homo sapiens) (O15151 whole entry, looked up): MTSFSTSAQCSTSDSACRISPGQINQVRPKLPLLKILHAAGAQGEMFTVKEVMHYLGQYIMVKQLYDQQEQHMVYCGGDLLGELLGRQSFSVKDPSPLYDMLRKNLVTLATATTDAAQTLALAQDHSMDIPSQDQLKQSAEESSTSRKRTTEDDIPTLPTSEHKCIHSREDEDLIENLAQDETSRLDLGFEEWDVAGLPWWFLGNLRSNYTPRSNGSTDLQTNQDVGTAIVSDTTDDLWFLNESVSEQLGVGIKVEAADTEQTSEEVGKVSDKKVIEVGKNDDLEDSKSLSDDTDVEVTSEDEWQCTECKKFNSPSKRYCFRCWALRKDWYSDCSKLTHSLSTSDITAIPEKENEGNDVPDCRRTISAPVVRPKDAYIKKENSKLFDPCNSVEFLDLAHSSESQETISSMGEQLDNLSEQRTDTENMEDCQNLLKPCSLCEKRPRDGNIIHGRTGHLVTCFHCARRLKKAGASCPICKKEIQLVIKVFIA
Sequence of Protein Mdm4 (Homo sapiens) + E3 ubiquitin-protein ligase Mdm2 (Homo sapiens) (Q00987 whole entry, looked up): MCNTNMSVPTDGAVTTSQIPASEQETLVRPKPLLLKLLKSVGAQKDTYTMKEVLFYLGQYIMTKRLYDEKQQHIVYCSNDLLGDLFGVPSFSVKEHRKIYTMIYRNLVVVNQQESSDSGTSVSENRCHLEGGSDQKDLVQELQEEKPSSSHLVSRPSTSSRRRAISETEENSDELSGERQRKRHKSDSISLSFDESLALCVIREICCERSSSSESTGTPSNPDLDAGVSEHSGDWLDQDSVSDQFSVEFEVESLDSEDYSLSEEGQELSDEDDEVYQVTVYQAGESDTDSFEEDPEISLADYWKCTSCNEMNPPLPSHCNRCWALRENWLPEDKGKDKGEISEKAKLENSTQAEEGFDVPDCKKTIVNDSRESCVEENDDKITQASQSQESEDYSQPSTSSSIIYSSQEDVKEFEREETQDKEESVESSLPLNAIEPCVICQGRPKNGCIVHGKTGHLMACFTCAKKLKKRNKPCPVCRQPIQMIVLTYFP

SMILES | inhibition
Cc1cccc([C@@H]2[C@@H]3C(=O)N(Cc4ccccc4)C(=O)[C@@H]3[C@]3(C)C(=O)N(c4ccc(Br)cc4)C(=O)N23)c1 | 53.1% (active)
COc1ccc2cc1Oc1ccc(cc1)C[C@H]1c3cc(c(OC)cc3CCN1C)Oc1c(O)c(OC)cc3c1[C@H](C2)N(C)CC3 | 98.4% (active)
O=C(CC1SC(N2CCCC2)=NC1=O)Nc1ccc(C(=O)NCCc2ccc(F)cc2)cc1 (stereo unspecified) | 33.7%
CCN(C[C@H]1N[C@@](Cc2ccccc2)(C(=O)OC)[C@H]2C(=O)N(Cc3ccccc3)C(=O)[C@@H]12)C(=O)c1ccc(C)cc1 | 0.772%
Cc1nnnn1/C(=C\c1ccccc1)C(=O)OCC(=O)N1CC2(C)CC1CC(C)(C)C2 (stereo unspecified) | 57.8% (active)
CCCNC(=O)OC[C@H]1O[C@H](CCO/N=C/[C@@H](NS(=O)(=O)c2ccc(C)cc2)[C@H](C)/C=C/CC(=O)OC)C=C[C@@H]1Oc1ccc(OC)cc1 | 20.8%
COCc1nnc(NC(=O)c2ccc3c(c2)OCO3)s1 | -40.4%
COc1cc(N2C(=O)CC3(CCCC3)CC2=O)cc(OC)c1OC | 20%
CCn1c(/C=C/Nc2ccccc2)[n+](CC)c2ccc(C(=O)OCC(F)(F)F)cc21 | 50.7% (active)
C=C(C)COc1ccc(-c2ncncc2-c2ccc(OC)cc2)c(O)c1 | 29.3%
O=C1C=C(c2cc(C(F)(F)F)cc(C(F)(F)F)c2)C[C@@H](c2ccc3c(c2)OCO3)C1 | 15.2%
Cc1ccc(OCCCC(=O)Nc2ccc3c(c2)OCCO3)cc1 | 17%
CC(=O)N1CCN(C(=O)Nc2cccc(C(F)(F)F)c2)CC1 | -7.17%
CC(C)c1nc(CNC(=O)CC2C(=O)NCCN2Cc2ccoc2)cs1 (stereo unspecified) | 17%
Cc1ccc(N2CC(C(=O)NCCS(=O)(=O)N3CCN(c4ccccc4)CC3)CC2=O)cc1 (stereo unspecified) | 37.2%
O=C(N/N=C/c1cc2c(cc1Br)OCO2)C1COc2ccccc2O1 (stereo unspecified) | 3.36%
C=CCC[C@@H](Cc1ccc(F)cc1)C(=O)OC[C@H](Cc1c[nH]c2ccccc12)NC(=O)[C@@H](CC=C)CC(=O)N(CCO)Cc1ccccc1 | 87.5% (active)
CC(C(=O)NC1CCCC1)N1CCN(S(=O)(=O)c2ccccc2Cl)CC1 (stereo unspecified) | -17.2%
O=C(Nc1ccc(Br)cc1)c1cccc(NC(=O)C2C3CC4OC(=O)C2C4C3)c1 (stereo unspecified) | 8.16%
CCOc1ccc(NC(=O)c2nc(SCC)ncc2Cl)cc1 | 46.8%
N#Cc1c(NC(=O)CSc2nc3ccccc3c(=O)n2Cc2ccco2)sc2c1CCCC2 | 54.1% (active)
COc1ccc(CNc2nc(NCc3ccc(OC)cc3)c3ncn(C4CCCC4)c3n2)cc1 | 60.8% (active)
Cc1cc(NC(=O)CSc2nc(C(C)C)nc3sc4c(c23)CCC(C)C4)no1 (stereo unspecified) | 48.9%

SMILES | inhibition
CNC(=O)c1ccsc1NC(=O)c1ccc(S(=O)(=O)N2CCc3ccccc32)cc1 | 38%
CCC(=O)c1ccc(OCC(O)Cn2nc(C)c(C(C)=O)c2C)cc1 (stereo unspecified) | 4.82%
O=c1oc2ccccc2cc1-c1cn(-c2ccccc2)c(=S)[nH]1 | 88.3% (active)
COc1ccccc1N1CCN(C(=O)c2cc(=O)c3cc(C)ccc3o2)CC1 | 40.1%
FC(F)(F)c1nnc2c3ccccc3c(Cl)nn12 | 64.4% (active)
Cc1ccc(Cn2c(=N)c(S(=O)(=O)c3ccc(C)cc3)cc3c(=O)n4ccccc4nc32)cc1 | 21.6%
COc1ccc(/C=C/c2c(-c3cccc(C)c3)oc3ccc(-c4ccc5c(c4)OCO5)cc23)cc1 | 6.97%
O=C1[C@H]2[C@@H](c3ccc(Cl)cc3)N3C(=O)N(c4cccc(F)c4)C(=O)[C@@]3(Cc3ccccc3)[C@H]2C(=O)N1C1CCCCC1 | 4.69%
CCn1c(SCC(=O)Nc2cc(C)ccc2C)nnc1-c1cnccn1 | -18.6%
COc1ccc(CCNC(=S)N2CCN(S(=O)(=O)c3ccc(F)cc3)CC2)cc1 | 27.9%
Cc1ccc(NS(=O)(=O)c2ccc3c(c2)n(C)c(=O)c(=O)n3C)c(C)c1 | -12.6%
COc1ccccc1NC(=O)CCCc1c[nH]c2ccccc12 | -3.5%
CCCCn1c(N)c(N(CCOC)C(=O)CSCC(=O)Nc2cccc(C)c2)c(=O)[nH]c1=O | -8.54%
CCCCC(O)(CCCC)C(=O)NN(C(=O)CCl)c1ccccc1 | 87.3% (active)
COc1ccc(C2CC(=O)Nc3sc(=N)c4c(N)c(C#N)c(N)nc4c32)cc1OC (stereo unspecified) | 19.8%
O=C(CCCn1c(=O)[nH]c2cc(Cl)ccc2c1=O)NCCN1CCN(c2ccccc2)CC1 | 9.17%
COc1ccc(Br)c2c1C(=O)CC2 | 7.81%
CCC(=O)N(CCc1ccccc1)Cc1cc2cc(C)ccc2[nH]c1=O | -5.57%
CC1CCCC(NC(=O)c2cc(-c3ccncc3)nc3ccccc23)C1C (stereo unspecified) | -4.9%
C=CCn1c(C)cc(C2=NNC(=NCC)SC2)c1C | 97.3% (active)
CN=c1scc(-c2cc(OC)ccc2OC)n1/N=C/c1c(C)[nH]c2ccccc12 | 20.3%
Cc1oc2cc([N+](=O)[O-])c(O)c([N+](=O)[O-])c2c1C(=O)c1ccc(Br)cc1 | -16.1%
Cc1cc([N+](=O)[O-])nn1CC(=O)Nc1ccc(Cc2ccncc2)cc1 | 2.13%

SMILES | inhibition
COCCCNC(=O)CN1CCN(Cc2ccccc2Cl)C1=O | -6.08%
Cc1cccc(N2Cc3ccccc3C2=NC(=O)c2ccc(Cl)nc2)c1 | 1.07%
O=C(NC(=O)c1ccccc1N1CCCCC1)Nc1ccc(Br)cc1 | 51.5% (active)
COc1cccc(NC(=O)N2CCC(NC(=O)C(Cc3cccc(C)c3)NC(C)=O)CC2)c1 (stereo unspecified) | 2.34%
Cc1cccc(NC(=O)Nc2cccc(Oc3c(F)c(F)c(F)c(F)c3F)c2)c1 | 74.3% (active)
CCc1nc(C)cn1S(=O)(=O)c1cc(OC)c(C)cc1C | 8.72%
NC(=O)c1sc2nc3c(c(-c4ccccc4)c2c1N)CCC3 | 57.3% (active)
CCC(C)c1ccc(NC(=S)N2CCCC2)cc1 (stereo unspecified) | 17.9%
O=C(CN1CCN(C2CCCCC2)CC1)Nc1ccccc1N1CCCCC1 | 20%
COc1ccccc1/C=N\Nc1cc(C)nc(-n2nc(C)cc2C)n1 | 57.4% (active)
CCOC(=O)N1CCN(C(=O)c2ccc(S(=O)(=O)Nc3cccc(C(F)(F)F)c3)cc2)CC1 | 5.75%
O=C(Nc1cccc2c1CCCC2)c1ccc(F)cc1 | 11.9%
Cc1cc(C)nc(N2CCC(C(=O)Nc3ccc4c(c3)OCCO4)CC2)n1 | 15.6%
Oc1c(Br)cccc1/C=N/Nc1c(F)c(F)c(F)c(F)c1F | 82.4% (active)
CCC(C)NC(=O)c1cc(Cl)ccc1OC (stereo unspecified) | 2.55%
C/C(=N\NC(=O)c1cc(-c2ccc(O)cc2)nc2ccccc12)c1cccnc1 | -9.48%
O=C(NCCN1CCOCC1)c1cc(Sc2cccc(Cl)c2)nc2ccccc12 | -2.97%
Cc1nc(Cl)cc(N/N=C/c2ccccc2)n1 | -5.97%
CCOc1ccccc1NC(=O)Cc1cccs1 | 2.43%
CCC1CO/C(=C(\C(=C(Cl)Cl)N2CCOCC2)[N+](=O)[O-])N1 (stereo unspecified) | 4.94%
COC(=O)C[n+]1cccc2ccccc21 | 6.08%
CCN1C(=O)N[C@@H](c2ccccc2)C(C(=O)OC)=C1C | 6.41%
Cc1ccc2c(c1)N(CCCC(=O)NCc1cccnc1)C(=O)CO2 | 5.4%

SMILES | inhibition
COc1cccc(N(C(=O)C2COc3ccccc3O2)C(C(=O)NC2CCCCC2)c2ccc(O)cc2)c1 (stereo unspecified) | 5.54%
Cc1ccc(C(=O)Nc2ccc(NC(=O)c3cccs3)cc2)c(C)c1 | -14.7%
O=C(CN1C(=O)CSC1=O)N1CCCC(Nc2ccc(F)cc2)C1 (stereo unspecified) | 5.11%
CCOC(=O)C(Sc1ncc(C#N)c(N)n1)C(C)C (stereo unspecified) | 15.2%
CCOc1ccccc1C(=O)NC1CC2CCCC(C1)N2Cc1ccccc1 (stereo unspecified) | -3.94%
Cc1nc2ccccc2nc1N/N=C/c1ccc(O)cc1O | 77.6% (active)
COc1cc(NC(=O)c2ccc(CNc3c(N4CCCC4)c(=O)c3=O)cc2)cc(OC)c1OC | -9.99%
CCN(C(=O)Cc1c(C(=O)O)n(CC)c2ccccc12)c1ccccc1C | 13.2%
CCN(CCCNC(=O)C1CCN(S(=O)(=O)c2cnc[nH]2)CC1)c1ccccc1 | 37.3%
CCOP(=O)(OCC)C(Nc1cccc(C)c1)c1ccc(F)cc1 (stereo unspecified) | -2.51%
COc1ccc2[nH]c(C(=O)N/N=C/c3cc(OC)c(OC)c(OC)c3)cc2c1 | 11.4%
CC1(C)NC(=O)N(CCCCSc2ccc(Cl)cc2)C1=O | 5.07%
O=C(COC(=O)CNC(=O)C1CCCCC1)NCc1ccccc1 | 17.1%
O=c1[nH]c(NCCO)nnc1Cc1ccc(Cl)cc1 | 16.8%
CC1CCN(C(=O)c2ccc(S(=O)(=O)Cc3cc(F)ccc3F)c([N+](=O)[O-])c2)CC1 | 68.4% (active)
COc1ccc(S(=O)(=O)N2CCOCC2)cc1NC(=O)Cc1coc2cc(C)ccc12 | 3.68%
CCN(CC(=O)NCc1ccc(F)cc1)S(=O)(=O)c1ccc(Cl)s1 | -3.24%
CCC(C)c1ccccc1NC(=O)CN(C)CC(=O)Nc1ccccc1SC (stereo unspecified) | 9.56%
COc1ccc(C2c3[nH]c4ccccc4c3C[C@H]3C(=O)N(CC(C)C)CC(=O)N23)c(OC)c1 (stereo partly specified) | 13.6%
COc1cccc2sc(NNC(=O)c3nc4ccccc4s3)nc12 | 59.4% (active)
CC1CCN(C(=O)c2cccc(S(=O)(=O)N3CCCc4ccccc43)c2)CC1 | 16.9%
C=CS(=O)c1sc(Cl)c(N2CCOCC2)c1[N+](=O)[O-] (stereo unspecified) | 25.9%
